Data reported in PubChem BioAssay (NCI).
Several values for one entry are separate records, joined by “and”; a condition that tells them apart may be missing. Equal values may be shown once. About 83,000 compounds went through this panel and 20% of them were active in at least one assay; those are over-represented in the sample as a whole.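 Testing used 96-well plates and a 48-hour single-concentration exposure. Example: -40 means 40% of the starting cells died.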 Activity calls are given as the source filed them. Rule for the calls: active = growth percent below 10; inactive = the rest.

How the values were obtained:
Assay in all cases: NCI-60 one-dose screen, 48 h (100 = growth as untreated, 0 = no growth, -100 = all killed)
Conditions in all cases: 10 µM unless noted
[1] = test system: NCI-H23 lung
[2] = test system: NCI-H226 lung
[3] = test system: NCI-H322M lung
[4] = test system: HOP-62 NSCLC
[5] = test system: NCI-H460 lung
[6] = test system: HOP-92 NSCLC
[7] = test system: NCI-H522 lung
[8] = test system: A549/ATCC NSCLC
[9] = test system: 786-0 renal
[10] = test system: COLO 205 colon
[11] = test system: DU-145 prostate
[12] = test system: K-562 leukemia
[13] = test system: MALME-3M melanoma
[14] = test system: MDA-MB-231 breast
[15] = test system: RXF 393 renal
[16] = test system: SF-268 CNS
[17] = test system: SF-295 CNS
[18] = test system: SF-539 CNS
[19] = test system: UACC-257 melanoma
[20] = test system: M14 melanoma

Measured: growth

Cc1nc2cccc(NCCCCC(=O)NO)c2c(=O)n1-c1ccccc1
inactive: [1] 69.3% | [2] 83.9% | [3] 66.1% | [4] 50.3% | [5] 76.5% | [6] 43.3% | [7] 43.5% | [8] 78.8% | [9] 69.7% | [10] 62.4% | [11] 58.1% | [12] 40.9% | [13] 23.4% | [14] 77.1% | [15] 49.2% | [16] 74.6% | [17] 82.9% | [18] 49.9% | [19] 42.7% | [20] 50.4%

ON=C1CCCCCCCC1
inactive: [1] 99.6% and 98% | [2] 105% | [3] 96.4% | [4] 104% | [5] 114% and 110% | [6] 105% and 102% | [7] 94.1% and 92.8% | [8] 103% and 110% | [9] 116% and 95.6% | [10] 102% and 112% | [11] 107% and 103% | [12] 88.5% and 108% | [13] 100% and 98.6% | [14] 107% and 123% | [15] 112% | [16] 99.8% and 96.9% | [17] 105% and 103% | [18] 92.1% and 102% | [19] 104% and 107% | [20] 102% and 101%

C/C(=C(\c1ccc(OCCN2CCOCC2)cc1)c1ccc(OC(=O)C2CCCCC2)cc1)c1ccc(Cl)cc1
inactive: [1] 88.9% | [2] 103% | [3] 91.9% | [4] 99.4% | [5] 97.5% | [6] 71% | [7] 62.8% | [8] 92.9% | [9] 80.6% | [10] 103% | [11] 103% | [12] 66.1% | [13] 104% | [14] 98.8% | [15] 94.9% | [16] 95.8% | [17] 106% | [18] 105% | [19] 99% | [20] 87.4%

COc1ccc(-c2ccc(-c3ccc(C(=N)N)cn3)s2)cc1Cl
inactive: [2] 88.1% | [15] 64.5%
active: [1] -57.5% | [3] -97.1% | [4] -50.5% | [5] -93% | [6] -76.8% | [7] -44.2% | [8] -58.2% | [9] -61.3% | [10] -51.7% | [11] -47% | [12] -47.8% | [13] -88% | [14] -77.9% | [16] -30.5% | [17] -80.9% | [18] -93.5% | [19] -60.8% | [20] -81.7%

Cc1ccc(Cl)cc1N1CCN(C(=O)[C@@H]2C[C@@H]2c2ccc(F)cc2)CC1
inactive: [1] 84.2% | [2] 73.6% | [3] 93% | [4] 100% | [5] 99.7% | [6] 74.9% | [7] 69.3% | [8] 77.7% | [9] 93.6% | [10] 107% | [11] 114% | [12] 75.6% | [13] 95% | [14] 102% | [15] 103% | [16] 90.1% | [17] 88.9% | [18] 95.6% | [19] 95.4% | [20] 93.4%

[2H]C([2H])([2H])Oc1cccc(/C=C/C(=O)/C=C(/C=C/c2cccc(OC([2H])([2H])[2H])c2OC([2H])([2H])[2H])OB(F)F)c1OC([2H])([2H])[2H]
inactive: [1] 69.9% | [2] 95.4% | [3] 106% | [4] 99.5% | [5] 96.9% | [6] 102% | [7] 56.9% | [8] 93.4% | [9] 85.2% | [10] 55.2% | [11] 88.3% | [12] 65.2% | [13] 75.9% | [14] 88% | [15] 121% | [16] 98% | [17] 103% | [18] 92.2% | [19] 64.5% | [20] 92.8%

CC1=C2[C@@H](CC1)[C@]1(C)O[C@@](C3CC3)(C[C@H]1OC(=O)CO)[C@H]2OC(=O)/C=C/c1ccccc1
inactive: [1] 103% | [2] 86.7% | [3] 82.2% | [4] 89.6% | [5] 90.7% | [6] 82.2% | [7] 88.4% | [8] 79% | [9] 73.2% | [10] 116% | [11] 105% | [12] 79.4% | [13] 90.9% | [14] 81.2% | [15] 38.4% | [16] 41% | [17] 100% | [18] 109% | [19] 92.1% | [20] 96.4%

c1cc(NCCCCN2CCOCC2)c2ccc3c(ccc4c(NCCN5CCOCC5)ccnc43)c2n1
inactive: [1] 70.7% | [2] 79.6% | [3] 72.9% | [4] 81.5% | [5] 40.8% | [6] 56.8% | [7] 82.5% | [8] 75.9% | [9] 79.5% | [10] 90.5% | [11] 80.8% | [12] 66.5% | [13] 99.9% | [14] 71% | [15] 72.5% | [16] 101% | [17] 97.9% | [18] 82.3% | [19] 116% | [20] 92.7%

CCOC(=O)C1=C(C)N=C2SC=C(c3ccc(F)cc3)N2[C@H]1c1cn(-c2ccccc2)nc1-c1ccc(Cl)cc1
inactive: [1] 102% | [2] 96.4% | [3] 88.6% | [4] 86.8% | [5] 102% | [6] 61.6% | [7] 83.4% | [8] 77.8% | [9] 87.6% | [10] 107% | [11] 104% | [12] 102% | [13] 100% | [14] 88.5% | [15] 97.1% | [16] 92.4% | [17] 99% | [18] 101% | [19] 81.5% | [20] 98.6%

O=Nc1c(O)ccc2ccccc12
inactive: [1] 89.7% | [2] 93.2% and 97.4% | [3] 97.1% | [4] 117% and 101% | [5] 96.4% and 106% | [6] 66% and 87.1% | [7] 41.8% and 86.2% | [8] 72.2% and 100% | [9] 92.1% and 104% | [10] 71.1% and 110% | [11] 83.9% and 113% | [12] 51% and 87.7% | [13] 33.3% and 122% | [14] 57.4% and 62.7% | [15] 80.5% and 102% | [16] 49.6% and 103% | [17] 91.3% and 109% | [18] 94.9% and 104% | [20] 49.6% and 104%
-51.3% (active) and 80.8% (inactive): [19]

Oc1ccccc1C=Nc1ccc(N2CCN(c3ccccc3)CC2)cc1
inactive: [1] 93.4% | [2] 110% | [3] 98.2% | [4] 74.7% | [5] 111% | [6] 99.5% | [7] 95.7% | [8] 92.1% | [9] 94.1% | [10] 93.7% | [11] 104% | [12] 80.7% | [13] 114% | [14] 100% | [15] 97.7% | [16] 99.2% | [17] 103% | [18] 77.2% | [19] 97% | [20] 96.3%

CC/C(=C(/c1ccc(Cl)cc1)c1ccc(OCCN2CCOCC2)cc1)c1ccccc1
inactive: [1] 87.5% | [2] 108% | [3] 104% | [4] 106% | [5] 96.1% | [6] 98.4% | [7] 88.6% | [8] 89.9% | [9] 103% | [10] 99.8% | [11] 98.4% | [12] 63.7% | [13] 104% | [14] 95.5% | [15] 107% | [16] 90.5% | [17] 97.1% | [18] 104% | [19] 98.8% | [20] 99.5%

CN1C(=O)/C(=C/c2ccc(C(=O)Nc3ncc(Cc4ccccc4Cl)s3)cc2)SC1=S
inactive: [1] 94.6% | [2] 81.4% | [3] 72.2% | [4] 74.2% | [5] 79.5% | [6] 75.1% | [7] 64.2% | [8] 72.2% | [9] 87.9% | [10] 86.2% | [11] 73% | [12] 71.8% | [13] 62.2% | [14] 56.7% | [15] 69.1% | [16] 80.9% | [17] 58.4% | [18] 77% | [19] 89.3% | [20] 42.1%

C=CCNC(=O)Cc1c(-c2ccc(OC)cc2)oc2c(OC)c3c(c(OC)c12)OCO3
inactive: [1] 96.2% | [2] 101% | [3] 97.9% | [4] 105% | [5] 102% | [6] 114% | [7] 92.7% | [8] 95.2% | [9] 104% | [10] 117% | [11] 104% | [12] 102% | [13] 106% | [14] 91.1% | [15] 90.8% | [16] 96.2% | [17] 106% | [18] 103% | [19] 105% | [20] 101%

CN1Cn2c(ccc2C(F)(F)F)C(=O)CS1(=O)=O
inactive: [1] 108% | [2] 111% | [3] 104% | [4] 100% | [5] 110% | [6] 102% | [7] 103% | [8] 108% | [9] 96.7% | [10] 116% | [11] 114% | [12] 110% | [13] 90.2% | [14] 106% | [15] 135% | [16] 108% | [17] 103% | [18] 94.3% | [19] 102% | [20] 104%
